# From PubChem BioAssay (NCI)
# Compounds without any hit were thinned out: in the full panel of roughly 83,000, 20% have a hit.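 Results are percent growth after 48 hours of single-concentration exposure. 100 means growth as in untreated cells, lower positive values show inhibition; negative values down to -100 show cell death.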 A number with no mark means an inactive call. Active and inactive are the calls of the source. How the source made its calls: active means growth percent below 10; inactive means the rest.
# Assays:
# Experiment in all cases: NCI-60 one-dose screen, 48 h (100 = growth as untreated, 0 = no growth, -100 = all killed)
# NCI-H23 lung = conditions: 10 µM unless noted
# NCI-H322M lung = conditions: 10 µM unless noted
# NCI-H460 lung = conditions: 10 µM unless noted
# HOP-92 NSCLC = conditions: 10 µM unless noted
# NCI-H522 lung = conditions: 10 µM
# A549/ATCC NSCLC = conditions: 10 µM unless noted
# 786-0 renal = conditions: 10 µM unless noted
# DU-145 prostate = conditions: 10 µM unless noted
# K-562 leukemia = conditions: 10 µM unless noted
# MALME-3M melanoma = conditions: 10 µM unless noted
# MDA-MB-231 breast = conditions: 10 µM unless noted
# RXF 393 renal = conditions: 10 µM unless noted
# SF-268 CNS = conditions: 10 µM unless noted
# SF-295 CNS = conditions: 10 µM unless noted
# SF-539 CNS = conditions: 10 µM unless noted
# UACC-257 melanoma = conditions: 10 µM unless noted
# M14 melanoma = conditions: 10 µM unless noted
# NCI-H226 lung = conditions: 10 µM
# HOP-62 NSCLC = conditions: 10 µM unless noted
# COLO 205 colon = conditions: 10 µM unless noted
Structure (SMILES),growth (NCI-H23 lung) [%],growth (NCI-H322M lung),growth (NCI-H460 lung),growth (HOP-92 NSCLC),growth (NCI-H522 lung),growth (A549/ATCC NSCLC),growth (786-0 renal),growth (DU-145 prostate),growth (K-562 leukemia),growth (MALME-3M melanoma),growth (MDA-MB-231 breast),growth (RXF 393 renal),growth (SF-268 CNS),growth (SF-295 CNS),growth (SF-539 CNS),growth (UACC-257 melanoma),growth (M14 melanoma),growth (NCI-H226 lung),growth (HOP-62 NSCLC),growth (COLO 205 colon)
CCOC(=O)c1cn2c3c(cc(F)cc3c1=O)C(CC)c1ccccc1C2 (configuration not stated),103,87.1%,101%,95.6%,78.7%,87.2%,93.2%,104%,78.1%,90.8%,104%,118%,96.8%,91.5%,97.5%,96.3%,114%,,,
O=C(C[Si](CC(=O)c1cccc(C(F)(F)F)c1)CC(=O)c1cccc(C(F)(F)F)c1)c1cccc(C(F)(F)F)c1,,74.5%,8.35% (active),-27.9% (active),68.7%,49%,75.8%,33.2%,4.55% (active),77.2%,86.3%,102%,40%,2.69% (active),107%,81.8%,89.4%,82.9%,95.6%,98.4%
COc1cc(C(=O)/C=C/c2c(-c3cccs3)nc3sccn23)cc(OC)c1OC,,8.06% (active),-27.9% (active),-5.38% (active),-13% (active),-3.26% (active),-13.9% (active),3.28% (active),15.4%,34.8%,7.07% (active),-20.7% (active),17.7%,-35.8% (active),-27.6% (active),5.19% (active),7.73% (active),26.2%,0.498% (active),-49.7% (active)
FC(F)(F)c1ccc2c(c1)n1cnnc1c1nncn21,103,,110%,88.7%,97.1%,,101%,118%,100%,106%,104%,104%,117%,89.2%,114%,,114%,,113%,111%
Clc1ccc2c(c1)C[C@H]1C[C@@H](c3cccs3)N2O1,106,99.7%,104%,69.8%,102%,98.2%,108%,106%,106%,95.9%,113%,131%,102%,94.4%,92.3%,105%,118%,,,112%
Cc1nc2ccc(Cl)cc2n1C,107,108%,109%,105%,90.2%,103%,101%,115%,92.4%,106%,118%,101%,103%,104%,106%,100%,106%,,,
CON=C1C[C@]2(C[C@@H]3C[C@@H](C/C=C(\C)C[C@@H](C)/C=C/C=C4\CO[C@@H]5[C@H](O)C(C)=C[C@@H](C(=O)O3)[C@]45O)O2)O[C@H](/C(C)=C/C(C)C)[C@H]1C,,72.1%,39.3%,24.8%,50.5%,48.7%,65.5%,39.6%,,65.9%,54%,47.2%,58.3%,33%,85.1%,81.3%,57.4%,72%,76.5%,59.1%
O=C1/C(=C/c2ccc(Cl)cc2)CN(Cc2cn(CCCNc3ccnc4cc(Cl)ccc34)nn2)C/C1=C\c1ccc(Cl)cc1,,-28.9% (active),-67.6% (active),-65.3% (active),-92.8% (active),-62.9% (active),-74.4% (active),-11.6% (active),0.972% (active),-64.6% (active),-58.4% (active),-97.6% (active),-84.7% (active),-56.1% (active),-91.5% (active),-69.4% (active),-64.9% (active),-81.4% (active),-69.4% (active),-61.3% (active)
Cc1nc2cc(Nc3nc(NCCN)nc(Nc4ccc(F)cc4)n3)ccc2n1Cc1ccccc1,,99.7%,82.6%,48.5%,85.9%,83.9%,82.4%,82.2%,-36.8% (active),93.5%,60.4%,72%,71.8%,79.8%,96%,90.5%,81.6%,95.4%,79.1%,
CC1=C(C/C=C(\C)CCC[C@H](C)CCC[C@H](C)CCCC(C)C)C(=O)c2ccccc2C1=O,,103%,114%,111%,107%,103%,103%,120%,,102%,106%,119%,108%,101%,96.4%,98.2%,104%,110%,115%,110%
COc1ccc(-c2nc(Nc3ccc(F)cc3)nc(Nc3ccc4c(c3)nc(C)n4Cc3ccccc3)n2)cc1,,82.4%,30.3%,39.7%,55.4%,32%,46.7%,54.7%,16.1%,52.8%,31.2%,35.7%,46.9%,49%,67.8%,43.8%,38.9%,66.6%,53.3%,28.2%
Clc1ccc(Nc2ccnc(N3CCN(c4ccnc5cc(Cl)ccc45)CC3)n2)cc1,,48.6%,48.4%,39.4%,35.1%,48.6%,48.4%,78.2%,15.7%,,33.8%,62.6%,57.3%,18.8%,62.2%,81.7%,33.7%,62.5%,47.4%,46.5%
CCOC(=O)C(CC(c1ccccc1)N1CCCCC1)[N+](=O)[O-] (configuration not stated),,88.5%,68%,78.4%,59.4%,76.4%,93.3%,94.4%,69.5%,62%,86.6%,100%,93%,,,89%,82.5%,82.9%,86%,108%
C[C@@H](Oc1cc(-c2cnn(C3CC4(CNC4)C3)c2)cnc1N)c1c(Cl)ccc(F)c1Cl,,72.1%,15.9%,0.0528% (active),69.1%,19.6%,53%,46.6%,5.12% (active),48.5%,37.9%,21.7%,39.6%,24.5%,28.9%,8.56% (active),30.2%,65.9%,49.9%,5.17% (active)
